PubChem BioAssay (Tox21)
Inconclusive results are not listed. A call without a number means that no potency is given here. Calls of active or inactive are those of the source. Calls follow the shape of the dose curve; as a rule, active = well fitted cell-killing curve with a large enough effect in the repeat runs (not every such curve was filed as active); inconclusive = weak or mixed curves, or effect the other way; inactive = no such curve, though single readings can be large or run the other way.

assay: qHTS assay to identify small molecule antagonists of the farnesoid-X-receptor (FXR) signaling pathway - cell viability counter screen (AID 743221); settings: FXR-bla HEK293T viability, CellTiter-Glo luminescence, 16 h; series mostly up to 62.6 µM; also: nearly all actives have a fitted effect of over 50% in size
Source text: National Center for Advancing Translational Sciences [NCATS]
NIH Chemical Genomics Center [NCGC]
U.S. Environmental Protection Agency [EPA]
National Institutes of Environmental Health Sciences [NIEHS]
National Toxicology Program [NTP]
U.S. Food and Drug Administration [FDA]
The farnesoid-X-receptor (FXR), a nuclear hormone receptor, is highly expressed in liver, intestine, kidney and adrenal cortex. Natural ligands of FXR are the bile acids (Cholic acid, Chenodeoxy cholic acid etc). FXR is an important regulator of diverse metabolic pathways, including the bile acid homeostasis, lipid and glucose metabolisms. FXR regulates the expression of target genes by binding either as a monomer or as a heterodimer with the retinoid X receptor (RXR). Numerous studies have reported that FXR exerts protective function during cholestasis, diabetes, liver regeneration, and cancer. To identify compounds that inhibit FXR signaling, GeneBLAzer FXR-UAS-bla HEK 293T cell line (Invitrogen, Carlsbad, CA) containing a beta-lactamase reporter gene under the control of a UAS response element was used to screen the Tox21 10K compound library. The cytotoxicity of the Tox21 compound library against the FXR-bla cell line was tested in parallel by measuring the cell viability using CellTiter-Glo assay in the same wells.
Tox21 Assay Protocol Summary:
FXR-bla cells were dispensed at 5000 cells/5uL/well in 1536-well black wall/clear bottom plates using a Multidrop Combi (Thermo Fisher Scientific, Waltham, MA) dispenser. After the assay plates were incubated at 37 C and 5% CO2 for 5 h, 23 nL of compounds dissolved in DMSO, positive controls or DMSO only was transferred to the assay plate by a Pintool station (Kalypsys, San Diego, CA), followed by addition of 1 uL Chenodeoxycholic acid (50 uM, final concentration in the wells). The assay plates were incubated at 37C for 16 h. After 1 uL of LiveBLAzerTM B/G FRET substrate was added using a Bioraptr Flying Reagent Dispenser (FRD) workstation (Beckman Coulter, Indianapolis, IN), the plates were incubated at room temperature for 2 h, and fluorescence intensity was measured by an Envision plate reader (PerkinElmer, Shelton, CT). For cell viability readout that measures cytotoxicity, 4uL/well of CellTiter-Glo reagent was added into the assay plates using a Bioraptr FRD. After 30 min incubation at room temperature, the luminescence intensity in the plates was measured using a ViewLux plate reader (PerkinElmer).

SMILES | Potency | activity change, negative = cytotoxicity
N#CCC#N | inactive | 
CC(c1ccc(O)cc1)(c1ccc(O)cc1)c1ccc(O)cc1 | inactive | 
O=C(NCc1cccnc1)Nc1ccc([N+](=O)[O-])cc1 | inactive | 
O=C=Nc1ccc(Cl)cc1 | inactive | 
O=[N+]([O-])c1cc(C(F)(F)F)cc([N+](=O)[O-])c1Cl | inactive | 
CCOC(=O)[C@]1(c2ccccc2)Oc2ccccc2[C@@H]1N | inactive | 
CC[C@H]1C[C@H]2[C@@H]3CCC4=CC(=O)CC[C@@H]4[C@H]3CC[C@]2(C)[C@H]1O | inactive | 
O=C1NCN(c2ccccc2)C12CCN(CCCOc1ccc(F)cc1)CC2 | inactive | 
O=[N+]([O-])C(Br)(CO)CO | inactive | 
Cl/C=C\Cl | inactive | 
Cc1ccccc1C(=O)Nc1cccc(OC(C)C)c1 | inactive | 
NCC(CC(=O)O)c1ccc(Cl)cc1 (stereo not given) |  | 3.53% [at 0.55 µM] (inactive)
CNC(C)Cc1ccccc1OC (stereo not given) | inactive | 
Cc1ccc(-c2c(Cl)nc(C#N)n2S(=O)(=O)N(C)C)cc1 | inactive | 
Cc1ccc(N)cc1C | inactive | 
C[N+](C)(C)CCCl | inactive | 
CCN(C)N=O | inactive | 
NNC(=O)c1cccnc1 | inactive | 
Clc1ccc(C(OCCN2CCCCC2)c2ccccc2)cc1 (stereo not given) | inactive | 
CCc1ccc(C(=O)NN(C(=O)c2cc(C)cc(C)c2)C(C)(C)C)cc1 | inactive | 

SMILES | Potency | activity change, negative = cytotoxicity
COC1=CC(=O)O[C@@H](CCc2ccccc2)C1 | inactive | 
CN(C)c1ccc(N(C)C)cc1 | inactive | 
Clc1ccc(C2(Cn3cncn3)CC(Br)CO2)c(Cl)c1 (stereo not given) | inactive | 
Oc1ccc(Cl)c(Cl)c1Cl | inactive | 
C=CC[C@]1(O)CC[C@H]2[C@@H]3CCC4=CC(=O)CCC4=C3C=C[C@@]21C | inactive | 
CCCC(Cn1cncn1)c1ccc(Cl)cc1Cl (stereo not given) | inactive | 
Brc1ccccc1 | inactive | 
CC(=O)CCC(C)=O | inactive | 
CC(C)O.CC(C)O.OCCN(CCO)CCO.OCCN(CCO)CCO.[Ti] | inactive | 
O=C(O)C(F)(F)C(F)(F)C(F)(F)C(F)(F)C(F)(F)C(F)(F)C(F)(F)C(F)(F)C(F)(F)F | inactive | 
CCCN(CC1CC1)c1c([N+](=O)[O-])cc(C(F)(F)F)cc1[N+](=O)[O-] | inactive | 
CS/C(C)=N/OC(=O)N(C)SN(C)C(=O)O/N=C(\C)SC | inactive | 
CC(Cl)Cl | inactive | 
C/C=C/C=O | inactive | 
CCCCCCCCCCOC(=O)c1ccccc1C(=O)OCCCCCCCCCC | inactive | 
CC(=O)NC1CCSC1=O (stereo not given) | inactive | 
CCO[C@H]1O[C@@H]2OC3(C)CC[C@H]4[C@H](C)CC[C@@H]([C@H]1C)[C@@]24OO3 | inactive | 
c1ccoc1 | inactive | 
ClC=C(Cl)Cl | inactive | 
Clc1cccc(SC2CCNCC2)n1 | inactive | 
